From PubChem
Hits are enriched below; roughly 1.6% of the tested compounds scored in any of these assays.
KCNQ2 block – rat KCNQ2 potassium channel inhibitors, primary screen, cell-based, CHO-K1, FluxOR thallium flux, B-score; Potassium voltage-gated channel subfamily KQT member 2 (Rattus norvegicus), O88943; 20 min; stronger effect = lower value; B-score at 10 µM; 310,000 compounds, 1.1% hits; AID 2156, 2009;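 active = fluorescence ratio B-score at most minus 3 library SDs, with starting brightness B-score within 2 library SDs, cut at about -5.5 in these data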
Target sequence (O88943 whole entry, looked up): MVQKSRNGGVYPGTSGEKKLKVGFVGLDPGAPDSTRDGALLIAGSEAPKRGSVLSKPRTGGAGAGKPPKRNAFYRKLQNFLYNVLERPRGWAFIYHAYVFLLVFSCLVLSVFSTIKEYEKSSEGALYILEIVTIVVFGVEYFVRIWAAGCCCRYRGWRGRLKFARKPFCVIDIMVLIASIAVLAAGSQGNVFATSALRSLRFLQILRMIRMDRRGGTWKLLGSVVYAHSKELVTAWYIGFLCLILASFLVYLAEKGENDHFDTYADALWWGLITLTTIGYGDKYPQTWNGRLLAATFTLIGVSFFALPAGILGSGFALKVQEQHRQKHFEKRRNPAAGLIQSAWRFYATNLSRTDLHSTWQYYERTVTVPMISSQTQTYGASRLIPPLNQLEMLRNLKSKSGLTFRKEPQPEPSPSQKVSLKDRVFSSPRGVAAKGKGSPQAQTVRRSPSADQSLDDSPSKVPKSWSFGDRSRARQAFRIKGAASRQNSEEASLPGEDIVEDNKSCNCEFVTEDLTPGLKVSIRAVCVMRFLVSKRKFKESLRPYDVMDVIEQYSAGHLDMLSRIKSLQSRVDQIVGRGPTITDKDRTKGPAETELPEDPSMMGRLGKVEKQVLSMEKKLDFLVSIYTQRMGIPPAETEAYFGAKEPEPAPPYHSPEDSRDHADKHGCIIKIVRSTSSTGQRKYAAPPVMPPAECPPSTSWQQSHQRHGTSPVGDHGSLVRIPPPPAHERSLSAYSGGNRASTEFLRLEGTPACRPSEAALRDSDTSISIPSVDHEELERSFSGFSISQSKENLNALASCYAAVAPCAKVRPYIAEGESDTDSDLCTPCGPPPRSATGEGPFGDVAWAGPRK
KCNQ2 pot – potentiators of rat KCNQ2 potassium channel; 310,000 compounds, 0.54% hits; AID 2239, 2010; B-score at 10 µM; Potassium voltage-gated channel subfamily KQT member 2 (Rattus norvegicus), O88943; CHO-K1 KCNQ2, FluxOR thallium flux fluorescence; stronger effect = higher value;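 active = fluorescence ratio B-score at least 3 SD of library B-scores, with initial fluorescence B-score within 3 of them, cut at about 5.3 in these data; same plate scores as AID 2156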;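 also: B-score of peak minus minimum over baseline fluorescence ratio after K+ and Tl+ stimulus; positive B-score means potentiation of KCNQ2 with more thallium influx and brighter signal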
Kir21 confirm – mouse Kir2.1 channel blockers, retest, confirmation, cell-based, FluxOR thallium flux, duplicate. shares compounds with KCNQ2 pot. Kir2.1-expressing cells, FluxOR thallium flux fluorescence; stronger effect = lower value. Tl flux remaining, % of negative control (stronger effect = lower value), % at 10 µM. 2,300 compounds, 41% hits. AID 2032, 2009;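 active = Primary-screen hit whose thallium flux fell at least 3 control SD below untreated wells in both duplicates, with normal baseline fluorescence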
HEK293 Tl flux – parental HEK293 activity in Kir2.1 inhibitor counter-screen; FluxOR signal as % of negative control (100 = no effect), % at 10 µM; parental HEK293 cells, FluxOR thallium flux fluorescence; 0% = unstimulated blank wells; shares compounds with KCNQ2 pot; 2,300 compounds, 19% hits;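 active = dye signal at least 3 control SD above or below untreated wells in both duplicates, raw fluorescence within 3, either direction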;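 also: percent is based on the flux ratio of peak minus minimum fluorescence over baseline F0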
CHO-K1 ctr – nonspecific thallium flux increase in parental CHO-K1, confirmation, counter-screen for KCNQ2 potentiator project, cell-based, FluxOR thallium flux, duplicate; shares compounds with KCNQ2 pot; parental CHO-K1 cells, FluxOR thallium flux fluorescence; zero = vehicle mean+3SD, 100% = vehicle-minus-blank window; activity increase over 3SD of controls, % at 10 µM; 1,200 compounds, 43% hits;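 active = signal rise of at least 3 SD above the untreated control mean, in both duplicate wells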;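 also: counter screen of KCNQ2 potentiator hits so any rise reflects channel-independent effects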
KCNQ1 sel pot – human KCNQ1 channel potentiation off-target, confirmation, selectivity assay for KCNQ2 potentiator project, cell-based, CHO, FluxOR thallium flux | AID 2283, 2010 | 1,200 compounds, 28% hits | CHO KCNQ1 stable, FluxOR thallium flux fluorescence; beyond 3SD, as % of vehicle-control signal | activation over 3SD threshold, % at 10 µM | shares compounds with KCNQ2 pot;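 active = fluorescence ratio rise of at least 3 SD of vehicle wells above their mean, in both replicate wells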
KCNQ2 pot confirm – rat KCNQ2 channel potentiators, confirmation, cell-based, CHO, FluxOR thallium flux, duplicate | 1,200 compounds, 68% hits | shares compounds with KCNQ2 pot | potentiation, less the hit threshold, % at 10 µM | AID 2287, 2010 | CHO-KCNQ2 cells, FluxOR thallium flux fluorescence;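 active = fluorescence ratio rising 3 SD or more over the vehicle control mean in both replicates, plus primary screen hit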;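 also: peak minus minimum thallium fluorescence divided by baseline after K/Tl stimulus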
Kir21 spec – mouse Kir2.1 channel activation off-target, confirmation, selectivity assay for KCNQ2 potentiator project, cell-based, HEK293, FluxOR thallium flux. 1,200 compounds, 2% hits. shares compounds with KCNQ2 pot. HEK293 Kir2.1, FluxOR thallium flux fluorescence. activity over 3SD threshold, % at 10 µM;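 active = fluorescence ratio rise of at least 3 SD above the vehicle-control mean, seen in both replicates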
Large screens that a line does not name were inactive (follow-up assays come after a bar, where shown).

CCOC(=O)c1c(NC(=O)c2cccc(N3C(=O)CCC3=O)c2)sc2c1CCN(CC)C2	none
CCN(CC(=O)Nc1c(F)cccc1F)C(=O)CCN1C(=O)C2CC=CCC2C1=O (configuration not stated)	none (no result: KCNQ2 pot)
O=C(NNC1=C(C(=O)C(F)(F)F)CCC1)c1cccnc1	KCNQ2 pot 20 | Kir21 confirm inactive | HEK293 Tl flux 64% | CHO-K1 ctr inactive | KCNQ1 sel pot inactive | KCNQ2 pot confirm 35 | Kir21 spec inactive
CCCOC1CCCN(C(=O)c2cc(Cl)c(Cl)cc2C(=O)O)C1 (configuration not stated)	KCNQ2 pot 8.6 | Kir21 confirm inactive | HEK293 Tl flux inactive | CHO-K1 ctr inactive | KCNQ1 sel pot inactive | KCNQ2 pot confirm inactive | Kir21 spec inactive
COc1cccc(-n2c(=O)n(Cc3ccccc3)c(=O)c3[nH]cnc32)c1C	none
CSc1ccccc1OCc1cc(C(=O)N(C)C2CCCc3ccccc32)no1 (configuration not stated)	none (no result: KCNQ2 pot)
Cc1ccc(OC/C(=N\O)C(C)(C)C)c([N+](=O)[O-])c1	none (no result: KCNQ2 pot)
COc1ccc(Nc2nc(N3CCCC3)c3ccccc3n2)cc1	none | Kir21 confirm 21.0% | HEK293 Tl flux inactive
CCn1c(O)c(N=Nc2ccc(Cl)c(C(=O)O)c2)c2ccccc21	none
CC(Oc1cc(F)ccc1[N+](=O)[O-])C(=O)N(C)CC(=O)Nc1ccccc1C(F)(F)F (configuration not stated)	none (no result: KCNQ2 pot)
Cc1ccc(N(C)C(=O)C2CCCN2S(=O)(=O)c2ccc3c(c2)n(C)c(=O)c(=O)n3C)cc1 (configuration not stated)	none (no result: KCNQ2 pot)
Cc1onc(-c2ccccc2)c1C(=O)Nc1ccccc1NC(=O)c1c(-c2ccccc2)noc1C	none (no result: KCNQ2 pot)
COc1ccc(-n2c(=O)[nH]cc(C(=O)Nc3ccc4c(c3)OCO4)c2=O)cc1OC	none (no result: KCNQ2 pot)
NS(=O)(=O)c1cccc(NS(=O)(=O)c2ccc(/C=C/C(=O)O)cc2)c1	none (no result: KCNQ2 pot)
Cc1ccc(C2(O)CN(c3ccccc3)C3=[N+]2CCS3)cc1 (configuration not stated)	none (no result: KCNQ2 pot)
Cc1ccc2nc(N3CCN(CCO)CC3)nc(-c3ccccc3)c2c1	none (no result: KCNQ2 pot) | Kir21 confirm 47.5% | HEK293 Tl flux inactive
CCCN1CCC(NC23CC4CC(CC(C4)C2)C3)CC1	none | Kir21 confirm 54.0% | HEK293 Tl flux inactive
O=S(=O)(Nc1ccccc1N1CCOCC1)c1ccc(F)c(Cl)c1	none (no result: KCNQ2 pot) | Kir21 confirm 46% | HEK293 Tl flux inactive
Cc1cc(Cl)c(S(=O)(=O)N2CCN(c3ccc(F)cc3)CC2)cc1OCC(N)=O	none
